Data reported in PubChem BioAssay AID1159580 (chemical genetic matrix, 2015).
The whole screen tested about 5,500 compounds, of which about 2,000 (36%) were called active. Roughly 18% stayed inconclusive and do not appear here. Rule as the data show it: active = normalized growth mostly below about 0.91 (no sharp cut-off); inconclusive = no clear call, values can overlap the other calls; inactive = mostly above about 0.92. This is one part of the list.

Experiment: chemical genetic growth profiling, strain panel (AID 1159580);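 also: tested at 20 µM; growth read once vehicle control cultures reached saturation at 30 °C; 1 = growth at the plate median or of vehicle wells; lower values mean less growth of the strain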
Conditions: S. cerevisiae deletion strains, growth OD

Measured: normalized growth

Cc1nc([N+](=O)[O-])cn1CC(=O)c1ccc(Cl)cc1
active: locus YGR092W, strain DBF2, active compounds read low 0.416 | locus YHR030C, strain SLT2, active compounds read low 0.189 | locus YLR113W, strain HOG1, active compounds read low 0.539
inactive: locus YAR019C, strain CDC15, active compounds read low 0.973 | locus YBL105C, strain PKC1, active compounds read low 0.97 | locus YBR135W, strain CKS1, active compounds read low 0.982 | locus YBR136W, strain MEC1, active compounds read low 0.973 | locus YBR160W, strain CDC28, active compounds read low 0.984 | locus YDL017W, strain CDC7, active compounds read low 0.981 | locus YDL028C, strain MPS1, active compounds read low 0.969 | locus YDL101C, strain DUN1, active compounds read low 0.978 | locus YDL108W, strain KIN28, active compounds read low 0.963 | locus YDL132W, strain cdc53, active compounds read low 0.976 | locus YDL214C, strain PRR2, active compounds read low 0.927 | locus YDR052C, strain DBF4, active compounds read low 0.964 | locus YDR054C, strain cdc34, active compounds read low 0.973 | locus YDR226W, strain ADK1, active compounds read low 0.972 | locus YDR477W, strain SNF1, active compounds read low 0.938 | locus YER123W, strain YCK3, active compounds read low 0.782 | locus YER133W, strain GLC7, active compounds read low 0.94 | locus YFL009W, strain cdc4, active compounds read low 0.982 | locus YFL029C, strain CAK1, active compounds read low 0.971 | locus YFR003C, strain YPI1, active compounds read low 0.979 | locus YFR019W, strain FAB1, active compounds read low 0.901 | locus YFR028C, strain CDC14, active compounds read low 0.98 | locus YGR040W, strain KSS1, active compounds read low 0.94 | locus YGR052W, strain FMP48, active compounds read low 1.03 | locus YHR079C, strain IRE1, active compounds read low 1.05 | locus YHR082C, strain KSP1, active compounds read low 1.04 | locus YHR205W, strain SCH9, active compounds read low 0.964 | locus YIL147C, strain SLN1, active compounds read low 0.96 | locus YJL095W, strain BCK1, active compounds read low 1.02 | locus YJL128C, strain PBS2, active compounds read low 0.906 | locus YJL157C, strain FAR1, active compounds read low 0.922 | locus YJR016C, strain ILV3, active compounds read low 0.97 | locus YJR066W, strain TOR1 (second series), active compounds read low 0.898 | locus YJR066W, strain TOR1, active compounds read low 1.04 | locus YKL048C, strain ELM1, active compounds read low 0.966 | locus YKL067W, strain YNK1, active compounds read low 0.947 | locus YKL101W, strain HSL1, active compounds read low 0.954 | locus YKL193C, strain SDS22, active compounds read low 0.969 | locus YKL203C, strain TOR2, active compounds read low 1.02 | locus YLR133W, strain CKI1, active compounds read low 0.962 | locus YLR403W, strain SFP1, active compounds read low 0.941 | locus YML070W, strain DAK1, active compounds read low 0.904 | locus YMR001C, strain CDC5, active compounds read low 0.976 | locus YMR205C, strain PFK2 (second series), active compounds read low 0.966 | locus YMR277W, strain FCP1, active compounds read low 0.964 | locus YNL006W, strain LST8, active compounds read low 0.983 | locus YNL020C, strain ARK1, active compounds read low 0.959 | locus YNL161W, strain CBK1, active compounds read low 0.971 | locus YNL183C, strain NPR1, active compounds read low 1 | locus YNL207W, strain RIO2, active compounds read low 0.965 | locus YNL222W, strain SSU72, active compounds read low 0.977 | locus YNL307C, strain MCK1 (second series), active compounds read low 0.967 | locus YOL078W, strain AVO1, active compounds read low 0.969 | locus YOL136C, strain PFK27, active compounds read low 0.927 | locus YOR061W, strain CKA2, active compounds read low 0.94 | locus YOR119C, strain RIO1, active compounds read low 0.985 | locus YOR231W, strain MKK1, active compounds read low 1 | locus YOR329C, strain SCD5, active compounds read low 0.977 | locus YPL031C, strain PHO85, active compounds read low 0.949 | locus YPL153C, strain RAD53, active compounds read low 0.916 | locus YPL204W, strain HRR25, active compounds read low 0.921 | locus YPL209C, strain IPL1, active compounds read low 0.984 | locus YPL256C, strain CLN2, active compounds read low 1.01 | locus YPR025C, strain CCL1, active compounds read low 0.985 | locus YPR106W, strain ISR1, active compounds read low 0.982 | locus YPR111W, strain DBF20, active compounds read low 0.989 | strain NNK1, active compounds read low 0.979 | strain TSCII, active compounds read low 0.969

C(=C\c1ccccc1)/CN1CCN(C(c2ccccc2)c2ccccc2)CC1
inactive: locus YAL040C, strain CLN3, active compounds read low 0.995 | locus YCL061C, strain MRC1 (second series), active compounds read low 0.992 | locus YMR307W, strain GAS1, active compounds read low 0.998 | locus YNL153C, strain GIM3, active compounds read low 0.851 | locus YNL197C, strain WHI3, active compounds read low 1.11 | locus YNL224C, strain SQS1, active compounds read low 1.02 | locus YOR083W, strain WHI5 (second series), active compounds read low 0.99 | locus YPL055C, strain LGE1, active compounds read low 1
active: locus YER002W, strain NOP16, active compounds read low 1.09 [resistant]
